Activation data for 14 compounds are collected here from PubChem BioAssay AID504905 (The Scripps Research Institute Molecular Screening Center, 2011).

The other results are listed elsewhere or left out. Values without a mark were called inactive. The source made the active and inactive calls. Rule as the data show it: active = activation above about 17%; inactive = the rest.

The target in this assay is 5-hydroxytryptamine receptor 5A (Homo sapiens) (UniProt P47898). The assay can be described thus: activation of human 5-HT5A receptor – cell-based, luminescence, counter-screen for OPRM1-OPRD1 heterodimer agonist project (AID 504905).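 Also: 0% = vehicle-treated cells and 100% = reference agonist response.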 The conditions noted are these: HTR5A agonist counterscreen, at 9.3 µM, stronger effect = higher value.
Sequence of 5-hydroxytryptamine receptor 5A (Homo sapiens) (P47898 whole entry, looked up): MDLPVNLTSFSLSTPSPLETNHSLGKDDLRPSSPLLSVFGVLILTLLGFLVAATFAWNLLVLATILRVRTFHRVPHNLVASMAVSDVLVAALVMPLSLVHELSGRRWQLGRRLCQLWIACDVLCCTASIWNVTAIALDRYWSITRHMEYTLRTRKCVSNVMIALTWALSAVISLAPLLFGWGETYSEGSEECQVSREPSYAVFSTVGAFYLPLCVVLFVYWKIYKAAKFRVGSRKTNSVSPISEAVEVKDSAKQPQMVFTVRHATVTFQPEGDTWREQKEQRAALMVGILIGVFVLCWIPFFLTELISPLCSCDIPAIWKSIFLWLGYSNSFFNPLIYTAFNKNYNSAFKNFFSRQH
For the compound `CN(C)CCCN(C(=O)c1ccc(S(=O)(=O)N2CCCc3ccccc32)cc1)c1nc2ccc(F)cc2s1`, the activation was 7.49%. Take `CCNS(=O)(=O)c1ccc(NC(=O)Nc2cccc(OC)c2)cc1`: the activation was 3.27%.

As for `Cc1ccc(S(=O)(=O)N(CC(=O)Nc2cccnc2)c2ccc(Br)cc2)cc1`, the activation is 0.5%. The value for `O=C1N/C(=C/c2cccs2)C(=O)N1Cc1ccc(F)cc1` was 27.5% (active); that for `Cc1ccc(-n2c(SCC(=O)NCCC3=CCCCC3)nc3n[nH]c(C)c3c2=N)cc1Cl` was 1.57%. To `COC(=O)c1ccc(C23CC4(C2)[C@H](CN(Cc2cccnc2)[C@@H]4c2ccccc2)C3c2ccc(Cl)nc2)cc1` (some centres undefined) belongs 5.91%; to `CC1CCCN(CCOCCOc2ccccc2-c2ccccc2)C1` (centres undefined), 1.05%; to `Cc1cc(C)cc(C(=O)N(CCc2ccccc2)C2=CC3CCC(C2)N3C)c1` (centres undefined), -1.9%.

`O=C(NCc1cn2ccsc2n1)Nc1ccc(Cl)cc1`: the activation is -5.53%.

Take `COc1cc(C(=O)OC(C)C(=O)NCC2CCCCC2)cc(NC(=O)c2ccco2)c1OC` (centres undefined): the activation is -2.12%. The value for `Cc1ccc(CNC(=O)CC(NC(=O)c2ccccc2)c2ccccc2)cc1` (centres undefined) was -9.71%; that for `N#CC(C(=O)c1ccc(S(=O)(=O)N2CCCCCC2)cc1)c1nc2ccccc2[nH]1` (centres undefined) was 5.09%. Regarding `COc1ccc(SC[C@H](Cc2ccccc2)N2CCN(CCc3ccccc3)CCC2=O)cc1`, the activation was -1.8%.

As for `C=C(C)COc1ccc(-c2n[nH]c(C)c2-c2ccccc2)c(O)c1`, the activation is 5.34%.
